Here are results for 32 compounds from PubChem BioAssay (NCATS).

The structures appear in SMILES notation. Results filed as inconclusive are left out. Where a call stands in place of a potency, no number is given. The source made the active and inactive calls. The call rests on the fitted dose curve; in most records, active means well fitted cell-killing curve with a large enough effect; inconclusive means small, poorly fitted or top-dose-only effect; inactive means no such curve, though single readings can be large or run the other way.

The assay is described as follows: Cell Viability - LYMP2-001 (AID 921).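 Further: cells exposed to compound for 24 h at 37 °C; nearly all actives have a fitted effect of over 70% in size.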 The note with it: LYMP2-001 lymphoblastoid cell viability; series mostly up to 92.2 µM. In a few lines:
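qHTS, 1536-well; lymphoblastoid cells, 24 hr compound, 37 C; ATP by CellTiter-Glo, 30 min RT; luminescence; Hill-fit AC50.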
Take `Oc1cccc(Cl)c1Cl`: the Potency result was “inactive”. On to `CCC/C=N/O`, for which the Potency result is “inactive”.

On to `Cc1cnc[nH]1`, for which the Potency result was “inactive”.

For `CN(C)N=O`, the Potency entry is “inactive”. In the case of `COc1c(C(C)(C)C)cc([N+](=O)[O-])c(C)c1[N+](=O)[O-]`, the Potency entry is “inactive”.

`C=C(Cl)CCl`: the Potency entry was “inactive”. Regarding `CC12CC1(C)C(=O)N(c1cc(Cl)cc(Cl)c1)C2=O` (configuration not stated), the Potency result is “inactive”.

In the case of `CC(C)(Cl)[N+](=O)[O-]`, the Potency result is “inactive”. Take `CCCCOCC1CO1` (configuration not stated): the Potency entry is “inactive”. The entry for `O=C(O)c1cccc(Cl)c1` is “inactive”; for `C1CC2OC2CC1C1CO1` (configuration not stated) it is “inactive”; for `Brc1cccc(-c2ccccc2)c1` it is “inactive”. As to `ClCCOCCCl`, the Potency result is “inactive”. On to `CCNCC`, for which the Potency entry is “inactive”. `CC(C)C#N`: the Potency entry is “inactive”.

In the case of `Cl/C=C\Cl`, the Potency entry was “inactive”. `c1ccc2c(c1)CCNC2`: the Potency entry is “inactive”.

Regarding `CCBr`, the Potency entry is “inactive”.

Take `O=[N+]([O-])c1ccc(Cl)c(Cl)c1Cl`: the Potency entry was “inactive”. In the case of `N#CCCC#N`, the Potency entry is “inactive”. As for `Cc1ccccc1[N+](=O)[O-]`, the Potency result is “inactive”.

Consider `C=CC(=O)OCCN(C)C`, for which the Potency entry was “inactive”. Consider `CC(C)(C)C(O)(CCc1ccc(Cl)cc1)Cn1cncn1` (configuration not stated), for which the Potency entry is “inactive”.

Take `N#CCCCCC#N`: the Potency entry was “inactive”. Turning to `CN=C=O`, the Potency entry was “inactive”. `c1ccc(C2CO2)cc1` (configuration not stated): the Potency result was “inactive”.

`COc1ccc(C=O)cc1`: the Potency result was “inactive”.

Consider `Nc1ccc(Cl)c(Cl)c1`, for which the Potency entry was “inactive”. For `CC(=O)[O-].CC(=O)[O-].CC(=O)[O-].[Cr+3]`, the Potency result was “inactive”. As for `CC(=O)CCC(C)=O`, the Potency result was “inactive”.

On to `C=CC(=O)OCC(CC)CCCC` (configuration not stated), for which the Potency entry was “inactive”. For the compound `CC(C#N)CCC#N` (configuration not stated), the Potency result was “inactive”.
